Values without a mark were called inactive.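 Rule for the calls: active = AUC reduced over 20% with Padj below 0.05 in at least 2 of 3 replicates; inactive = otherwise.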
Experiments:
Assay in all cases: growth AUC relative to DMSO control (median of replicates) (fraction); higher = more growth (less inhibition), active = hit call of the paper
Conditions in all cases: 20 µM; 24 h
Akkermansia muciniphila = tested on: Akkermansia muciniphila
Method in brief: (§1)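 Each value is the median of three biological replicates, grown on separate days, of a gut bacterial monoculture incubated anaerobically at 37 °C in mGAM with 20 µM compound (1% DMSO). Cultures started at OD600 0.05 and were read at OD600 hourly for 24 h, with the minimum OD set to 0. Area under the growth curve was normalised to the plate median of solvent-only wells, or to row and column medians on the industrial chemical plate.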

Bacteroides caccae = tested on: Bacteroides caccae
Method in brief: as §1

Bacteroides clarus = tested on: Bacteroides clarus
Method in brief: as §1

Bacteroides dorei = tested on: Bacteroides dorei
Method in brief: as §1

Bacteroides stercoris = tested on: Bacteroides stercoris
Method in brief: as §1

[1] = tested on: Bacteroides thetaiotaomicron
Method in brief: as §1

Bacteroides uniformis = tested on: Bacteroides uniformis
Method in brief: as §1

[2] = tested on: Bifidobacterium longum subsp. longum
Method in brief: as §1

Clostridium difficile = tested on: Clostridium difficile
Method in brief: as §1

Collinsella aerofaciens = tested on: Collinsella aerofaciens
Method in brief: as §1

Row | SMILES | growth AUC (Akkermansia muciniphila) | growth AUC (Bacteroides caccae) | growth AUC (Bacteroides clarus) | growth AUC (Bacteroides dorei) | growth AUC (Bacteroides stercoris) | growth AUC [1] | growth AUC (Bacteroides uniformis) | growth AUC [2] | growth AUC (Clostridium difficile) | growth AUC (Collinsella aerofaciens)
1 | CCCCN(CCCC)SN(C)C(=O)Oc1cccc2c1OC(C)(C)C2 | 1.03 | 1.02 | 0.975 | 0.981 | 0.913 | 1.04 | 1.03 | 0.972 | 1.02 | 1.01
2 | CCCC(Cn1cncn1)c1ccc(Cl)cc1Cl (stereo not given) | 1.01 | 0.936 | 0.987 | 0.977 | 1.2 | 0.949 | 0.941 | 1.07 | 0.911 | 0.992
3 | O=S(=O)(c1ccc(Cl)cc1)c1cc(Cl)c(Cl)cc1Cl | 1.07 | 0.921 | 0.935 | 0.91 | 0.931 | 0.952 | 0.903 | 1.04 | 0.963 | 0.945
4 | CC1(C)CN=C(NN=C(/C=C/c2ccc(C(F)(F)F)cc2)/C=C/c2ccc(C(F)(F)F)cc2)NC1 | 0.911 | 0.961 | 0.979 | 1.03 | 0.902 | 1.03 | 0.991 | 0.998 | 0.972 | 1.09
5 | CC#Cc1cc(C)nc(Nc2ccccc2)n1 | 1.08 | 1.01 | 0.991 | 0.941 | 1 | 0.945 | 0.975 | 0.978 | 0.965 | 0.995
6 | Nc1c(Cl)cc([N+](=O)[O-])cc1Cl | 0.958 | 0.927 | 0.973 | 0.967 | 0.875 | 0.986 | 1.05 | 1.07 | 1 | 0.897
7 | O=[N+]([O-])/N=C1\NCCN1Cc1ccc(Cl)nc1 | 0.979 | 1.01 | 1.02 | 1.03 | 1.08 | 0.984 | 1 | 0.963 | 0.99 | 0.98
8 | CC(Oc1ccc(Oc2nc3ccc(Cl)cc3o2)cc1)C(=O)O (racemic) | 0.992 | 1.05 | 0.995 | 0.996 | 1.25 | 0.996 | 0.962 | 1.03 | 0.987 | 1.03
9 | CC1(C)[C@H](C(=O)O[C@H](C#N)c2cccc(Oc3ccccc3)c2)[C@@H]1C=C(Br)Br | 0.878 | 0.983 | 0.982 | 1.04 | 1.04 | 1.02 | 1.05 | 0.843 | 1.02 | 0.935
10 | COP(=O)(OC)Oc1ccc(SC)c(C)c1 | 0.861 | 0.994 | 0.978 | 1.03 | 0.981 | 0.979 | 0.982 | 1 | 0.999 | 0.993
11 | c1nc[n]([Sn]([CH]2CCCCC2)([CH]2CCCCC2)[CH]2CCCCC2)n1 | 1.02 | 0.997 | 0.86 | 0.939 | 0.935 | 0.955 | 0.901 | 0.506 | 0.951 | 0.814
12 | COC(=O)C1(O)c2ccccc2-c2ccccc21 | 0.893 | 1.03 | 0.97 | 1 | 1.01 | 0.981 | 0.984 | 0.996 | 0.991 | 1.03
13 | CC(=O)O.CC(=O)O.CC(=O)O.NC(N)=NCCCCCCCCNCCCCCCCCN=C(N)N | 0.692 | 0.639 (active) | 0.523 (active) | 0.0196 (active) | 0.0269 (active) | 0.0154 (active) | 0.158 (active) | 0.195 (active) | 0.869 | 0.871
14 | CC1(C)C(C=C(Cl)Cl)[C@@H]1C(=O)O[C@@H](C#N)c1ccc(F)c(Oc2ccccc2)c1 (stereo not given in full) | 0.998 | 0.986 | 1.01 | 1.01 | 0.992 | 1 | 0.976 | 0.983 | 0.996 | 0.96
15 | CNC(=O)CSP(=O)(OC)OC | 1.07 | 1.03 | 1.02 | 1.03 | 1.04 | 0.997 | 1.01 | 1.06 | 1.03 | 1.03
16 | CCOC(=O)/C=C(C)/C=C/C[C@@H](C)CCCC(C)C | 0.915 | 0.985 | 1.03 | 1.01 | 1.12 | 0.986 | 0.984 | 0.949 | 1.06 | 0.982
17 | CCN(Cc1ccc(Cl)nc1)/C(=C/[N+](=O)[O-])NC | 0.913 | 0.991 | 0.991 | 0.975 | 0.939 | 0.972 | 1.01 | 0.983 | 0.981 | 0.976
18 | COC(=O)NCc1cc(/C(C)=N\OCc2cccc(C)n2)ccc1Cl | 1.07 | 0.936 | 0.984 | 0.949 | 0.939 | 0.995 | 0.902 | 1.03 | 0.968 | 0.969
19 | O.[Br-].[Br-].c1cc[n+]2c(c1)-c1cccc[n+]1CC2 | 0.784 | 0.612 (active) | 0.992 | 0.996 | 1.01 | 1.01 | 0.984 | 1.02 | 0.912 | 0.995

Row | SMILES | growth AUC (Akkermansia muciniphila) | growth AUC (Bacteroides caccae) | growth AUC (Bacteroides clarus) | growth AUC (Bacteroides dorei) | growth AUC (Bacteroides stercoris) | growth AUC [1] | growth AUC (Bacteroides uniformis) | growth AUC [2] | growth AUC (Clostridium difficile) | growth AUC (Collinsella aerofaciens)
20 | Cc1cnc2c(C(=O)O)c(Cl)ccc2c1 | 0.939 | 0.996 | 0.986 | 1.03 | 1.03 | 0.995 | 1.04 | 0.967 | 0.995 | 1.01
21 | NCCO.O=C(O)c1nc(Cl)ccc1Cl | 1.02 | 1.01 | 1.04 | 0.987 | 1.02 | 1.04 | 1 | 1.04 | 1 | 1.02
22 | CCCN(CCC)C(=O)SCc1ccccc1 | 1.04 | 0.994 | 0.996 | 0.976 | 1.13 | 0.972 | 0.985 | 0.967 | 0.987 | 0.998
23 | CNC(=O)Oc1cccc2c1OC(C)(C)C2=O | 1.05 | 1.03 | 1.03 | 1.02 | 1.04 | 1.02 | 1.05 | 1.02 | 1.01 | 1.01
24 | CC(C)[C@H](C(=O)O[C@H](C#N)c1cccc(Oc2ccccc2)c1)c1ccc(Cl)cc1 | 1.1 | 0.99 | 0.979 | 1.04 | 0.778 | 1.01 | 1.02 | 0.917 | 1 | 0.921
25 | CCN(C(=O)n1nnn(-c2ccccc2Cl)c1=O)C1CCCCC1 | 0.87 | 0.84 | 0.508 (active) | 0.513 (active) | 0.118 (active) | 0.107 (active) | 0.0622 (active) | 0.988 | 0.992 | 0.925
26 | CCOCn1c(-c2ccc(Cl)cc2)c(C#N)c(Br)c1C(F)(F)F | 1.07 | 0.902 | 0.956 | 0.945 | 0.914 | 0.95 | 0.943 | 1.04 | 0.816 | 0.926
27 | COP(=S)(OC)Oc1ccc([N+](=O)[O-])c(Cl)c1 | 1.04 | 0.99 | 0.973 | 0.972 | 0.973 | 0.993 | 0.943 | 1.01 | 0.961 | 0.958
28 | COP(=O)(OC)O/C(=C\Cl)c1ccc(Cl)cc1Cl | 1.11 | 0.975 | 1.02 | 1.03 | 1.02 | 0.969 | 1.01 | 1.02 | 0.97 | 0.997
29 | OC(Cc1ccccc1Cl)(Cn1cncn1)C1(Cl)CC1 (stereo not given) | 0.867 | 0.974 | 0.963 | 1.01 | 0.966 | 0.985 | 0.971 | 1.01 | 0.958 | 0.953
30 | CS(=O)(=O)c1ccc(C(=O)C2C(=O)CCCC2=O)c(Cl)c1 | 0.92 | 1.01 | 1.01 | 1.01 | 1.04 | 1.01 | 1 | 0.967 | 1.11 | 1.05
31 | COCC(=O)N(c1c(C)cccc1C)[C@@H](C)C(=O)OC | 1.19 | 0.953 | 0.968 | 0.922 | 1 | 1.04 | 0.981 | 1.04 | 1.04 | 0.973
32 | CCSC(=O)N1CCCCCC1 | 0.873 | 1.05 | 0.974 | 1 | 1 | 0.995 | 0.966 | 0.992 | 0.992 | 0.981
33 | Nc1ccc(Cl)cc1Cl | 1.06 | 1 | 1.01 | 1.02 | 0.97 | 1.03 | 0.993 | 1.04 | 1.03 | 1.04
34 | CC1=C(C(=O)Nc2ccccc2)SCCO1 | 0.979 | 1.02 | 1 | 0.982 | 1.21 | 1.04 | 0.993 | 0.956 | 1 | 1.03
35 | O=C(O)c1ccc(Cl)nc1 | 0.953 | 0.985 | 1.02 | 0.985 | 1.08 | 1.01 | 1.04 | 0.902 | 1.03 | 0.999
36 | COC(=O)COc1ccc(Cl)cc1Cl | 0.95 | 0.944 | 0.983 | 0.969 | 0.853 | 1.01 | 1.04 | 0.914 | 1 | 0.925
37 | CCOP(=O)(OCC)ON1C(=O)c2cccc3cccc(c23)C1=O | 1.01 | 0.856 | 0.898 | 0.754 (active) | 0.482 (active) | 0.736 (active) | 0.683 (active) | 1.05 | 0.946 | 0.936

— the supplement of paper PMC12669032
